A short description of test [1]: compound effects on lung adenocarcinoma cell viability – A549, calcein-AM fluorescence, 48 h, basal, profiling panel (AID 1162). Also: test concentration not given here. The conditions noted are these: higher = more signal.
A short description of test [2]: compound effects on differentiated 3T3-L1 adipocyte viability – cell-based, 3T3-L1 adipocytes, calcein-AM fluorescence, 48 h, basal, profiling panel (AID 1163). Also: test concentration not given here. The settings on record: 3T3-L1 adipocytes viability, higher = more signal.
Test [3] is described as follows: compound effects on hepatocellular carcinoma cell viability – HepG2, calcein-AM fluorescence, 48 h, basal, profiling panel (AID 1164). Also: test concentration not given here. The settings on record: higher = more signal.
Test [4] can be described thus: compound effects on multiple myeloma cell viability – MM1S, calcein-AM fluorescence, 48 h, basal, profiling panel (AID 1165).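 Also: viability of MM1S multiple myeloma cells under basal unstimulated conditions; test concentration not given here.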 The settings on record: higher = more signal.
The nature of test [5]: calcein-AM signal in unstimulated myeloma cells – cell-based, calcein-AM fluorescence, 48 h, PK04 Diversity Set, profiling panel (AID 1166).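 Also: cells grown under basal conditions without added stimulus; test concentration not given here.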 The conditions noted are these: RPMI8226 myeloma viability, higher = more signal.
Test [6] in a line: JC-1 mitochondrial signal, unstimulated HepG2 cells – cell-based, JC-1 fluorescence, 24 h, 100 nL compound, profiling panel (AID 1167). Also: test concentration not given here. The settings on record: HepG2 mitochondrial potential, higher = more signal.
Test [7] can be described thus: JC-1 mitochondrial signal, unstimulated adipocytes – cell-based, JC-1 fluorescence, 3T3-L1 adipocytes, 24 h, 100 nL compound, profiling panel (AID 1168). Also: test concentration not given here. The settings on record: JC-1 mitochondrial fluorescence, higher = more signal, called active from +8 up or from −8 down.
The nature of test [8]: JC-1 mitochondrial signal, unstimulated myeloma cells – cell-based, JC-1 fluorescence, RPMI8226, 24 h, 100 nL compound, profiling panel (AID 1169). Also: test concentration not given here. The conditions noted are these: JC-1 mitochondrial potential fluorescence, higher = more signal.
A short description of test [9]: JC-1 mitochondrial signal, unstimulated MM1S myeloma – cell-based, JC-1 fluorescence, 24 h, 100 nL compound, profiling panel (AID 1170). Also: test concentration not given here. The conditions noted are these: MM1S mitochondrial potential, higher = more signal.
Test [10] is described as follows: resazurin metabolic signal in A549 cells – cell-based, resazurin fluorescence, 24 h, PK04 Diversity Set, profiling panel (AID 1171). Also: test concentration not given here. The settings on record: A549 viability, higher = more signal, called active from +8 up or from −8 down. For orientation: Alamar Blue is a resazurin reagent that responds to reducing activity.
A short description of test [11]: resazurin metabolic signal in HepG2 cells – cell-based, resazurin fluorescence, 24 h, PK04 Diversity Set, profiling panel (AID 1172). Also: test concentration not given here. The conditions noted are these: HepG2 viability, higher = more signal.
Test [12] in a line: budding yeast growth changes without added modifier – OD600, strain BY4716, 24 h, basal condition, primary screen (AID 1173). The settings on record: S. cerevisiae BY4716 growth, OD600, 24 h; higher = more signal, called active from +8 up or from −8 down.
Test [13] is described as follows: viability profiling in MM1S myeloma cells – cell-based, resazurin fluorescence, basal, 24 h, PK04 Diversity Set, profiling panel (AID 1174). Also: test concentration not given here. The conditions noted are these: higher = more signal, called active from +8 up or from −8 down.
Test [14] addresses Dihydroorotate dehydrogenase (quinone), mitochondrial (Plasmodium falciparum (isolate 3D7)) (UniProt Q08210). Put plainly: inhibition of P. falciparum DHODH – biochemical, C-terminal His tag, absorbance 600 nm, primary screen (AID 1175).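 Also: recombinant parasite enzyme with a five histidine tag at its C terminus; test concentration not given here.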 The settings on record: PfDHODH enzyme, DCIP absorbance 600 nm; higher = more signal, called active from +8 up or from −8 down.
The nature of test [15]: inhibition of PAO1 biofilm formation – strain PAO1, LB-PBS medium, absorbance 600 nm, primary screen (AID 1176). Also: test concentration not given here. The settings on record: P. aeruginosa PAO1 growth/biofilm, A600, 12 h; higher = more signal.
A short description of test [16]: growth modulation of vineyard yeast isolate – strain RM11-1a, OD600, basal, 24 h, primary screen (AID 1177).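 Also: cultures grown under basal conditions with no added stressor; test concentration not given here.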 The conditions noted are these: S. cerevisiae RM11-1a growth, OD600, 24 h; higher = more signal, called active from +8 up or from −8 down.
Test [17] in a line: growth of efflux-deficient E. coli DRC39 – strain DRC39, OD650, 24 h, E. coli filamentation inducers, primary screen (AID 1178).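 Also: growth measured as culture turbidity by optical density at 650 nm; test concentration not given here.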 The settings on record: E. coli DRC39 acrAB, higher = more signal, called active from +8 up or from −8 down.
Test [18] can be described thus: growth of efflux-deficient E. coli DRC39 – strain DRC39, OD650, 48 h, E. coli filamentation inducers, primary screen (AID 1179).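 Also: screen aims at cell division blockers that make cells filament.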 The settings on record: E. coli DRC39 delta-acrAB growth, higher = more signal, called active from +8 up or from −8 down.
Test [19] is described as follows: viability profiling in RPMI8226 myeloma cells – cell-based, resazurin fluorescence, basal, 24 h, PK04 Diversity Set, profiling panel (AID 1180).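 Also: RPMI8826 multiple myeloma cell line at 5000 cells per well; test concentration not given here.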 The settings on record: higher = more signal.
Test [20] deals with E3 ubiquitin-protein ligase XIAP (Homo sapiens) (UniProt P98170). Briefly: small molecules binding XIAP protein – biophysical, small-molecule microarray, fluorescence 635 nm, primary screen (AID 1181).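 Also: score merges 667 nm emission and signal to noise over triplicate slides.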 The settings on record: higher = more signal.

Structures are written as SMILES. The source made the active and inactive calls. Unless noted, no rule for the calls is given here.

Sequence of E3 ubiquitin-protein ligase XIAP (Homo sapiens) (P98170 whole entry, looked up): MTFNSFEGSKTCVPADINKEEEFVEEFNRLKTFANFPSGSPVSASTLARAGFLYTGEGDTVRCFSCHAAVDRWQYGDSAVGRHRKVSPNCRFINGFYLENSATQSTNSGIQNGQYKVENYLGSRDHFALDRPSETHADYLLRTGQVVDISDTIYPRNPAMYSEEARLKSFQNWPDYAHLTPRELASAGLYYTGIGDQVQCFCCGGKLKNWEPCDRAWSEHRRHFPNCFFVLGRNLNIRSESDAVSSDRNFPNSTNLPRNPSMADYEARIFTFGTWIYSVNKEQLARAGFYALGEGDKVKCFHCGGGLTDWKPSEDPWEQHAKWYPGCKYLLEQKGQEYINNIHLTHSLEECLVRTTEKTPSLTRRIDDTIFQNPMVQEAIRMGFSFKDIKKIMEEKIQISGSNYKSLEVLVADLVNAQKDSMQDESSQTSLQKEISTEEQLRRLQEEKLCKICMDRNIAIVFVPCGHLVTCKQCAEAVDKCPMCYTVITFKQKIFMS
Sequence of Dihydroorotate dehydrogenase (quinone), mitochondrial (Plasmodium falciparum (isolate 3D7)) (Q08210 whole entry, looked up): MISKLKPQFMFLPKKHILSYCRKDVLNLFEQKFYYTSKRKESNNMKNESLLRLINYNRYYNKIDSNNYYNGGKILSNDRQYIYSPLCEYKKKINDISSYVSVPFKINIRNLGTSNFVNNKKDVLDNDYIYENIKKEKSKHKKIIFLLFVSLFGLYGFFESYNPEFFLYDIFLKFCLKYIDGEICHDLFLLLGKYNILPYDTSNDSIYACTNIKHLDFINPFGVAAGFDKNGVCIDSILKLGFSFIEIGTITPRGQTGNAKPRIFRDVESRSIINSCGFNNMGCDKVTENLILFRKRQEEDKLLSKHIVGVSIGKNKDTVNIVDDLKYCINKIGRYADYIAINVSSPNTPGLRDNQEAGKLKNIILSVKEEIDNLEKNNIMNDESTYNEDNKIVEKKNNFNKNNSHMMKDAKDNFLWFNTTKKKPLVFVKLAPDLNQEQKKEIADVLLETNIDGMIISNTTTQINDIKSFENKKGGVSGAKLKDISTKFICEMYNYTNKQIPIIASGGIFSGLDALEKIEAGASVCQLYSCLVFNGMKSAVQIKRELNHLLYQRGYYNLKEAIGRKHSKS

Consider `C=CCN1C(=O)[C@]2(O[C@H](CCn3cc([C@H](O)c4ccccc4)nn3)[C@@H]([Si](C)(C)c3ccc(OC)cc3)[C@@H]2C)c2cc(N3CCC3=O)ccc21`, for which the z-score in test [1] was -0.668; in test [2], 0.87; in test [3], -1.39; in test [4] it was -2.05; in test [5] it was -2.95; in [6], 2.75. Also, the z-score in test [7] is 0.85 (inactive); in test [8], -0.949; in test [9], 0.507; in [10] it was -1.71 (inactive); in [11], 0.0514; in test [12] it was 0.743 (inactive). In addition, the z-score in test [13] is -1.85 (inactive); in [15] it was 0.0245 (inactive); in test [16], 2.44 (inactive); in test [17], 0.518 (inactive); in [18] it was -0.0117 (inactive); in test [19], -1.67. In addition, the composite z-score in test [14] was 1.04 (inactive); in test [20], 0.0623.

Take `CC(C)N1C(=O)C[C@@](C(=O)NCC(F)(F)F)(c2ccc([N+](=O)[O-])cc2)[C@H]1c1ccc(CO)cc1`: the z-score in [1] was 1.41; in [2], 1.13; in test [3], -0.0704; in test [4] it was -0.464; in test [5] it was -1.66; in test [6], 0.868. For the same compound, the z-score in [7] was -0.502 (inactive); in test [8], -0.564; in test [9], -1.51; in test [10], 0.201 (inactive); in test [11], -0.228; in test [12] it was -0.957 (inactive). Also, the z-score was 1.26 (inactive) in [13]; 0.255 (inactive) in test [15]; -1.09 (inactive) in test [16]; 0.818 (inactive) in test [17]; 0.629 (inactive) in test [18]; 0.939 in test [19]. In addition, the composite z-score is -0.297 (inactive) in test [14] and -0.0448 in [20].

Turning to `Cc1ccc(S[C@]2(C(=O)NCCCN(C)C)CC(=O)N(Cc3cc(C(F)(F)F)cc(C(F)(F)F)c3)[C@@H]2c2ccc(CO)cc2I)cc1`, the z-score was 0.0371 in [1]; -0.787 in [2]; 0.241 in test [3]; -2.19 in test [4]; -2 in [5]; -0.547 in [6]. For the same compound, the z-score in [7] was 0.669 (inactive); in [8], -0.442; in [9] it was -2.03; in [10], -0.335 (inactive); in test [11], -0.274; in [12], -4.35 (inactive). For the same compound, the z-score in test [13] was -3.04 (inactive); in test [15], 0.323 (inactive); in test [16], -0.514 (inactive); in test [17] it was 0.392 (inactive); in test [18], 0.786 (inactive); in test [19], -2.62. The composite z-score in test [14] is -0.0868 (inactive); in [20], -0.0795.

`C=CCC(OC(C)=O)[C@@H]1[C@@H](N(Cc2cc3ccccc3o2)C(=O)c2cccc3ccccc23)c2cc(OCCCO)ccc2N1C(=O)c1ccc(-c2ccccc2)cc1` (stereo not given in full): the z-score in test [1] is 0.067; in test [2], 0.509; in test [3], 0.168; in [4], 0.612; in [5] it was -2.25; in [6] it was 3.47. Besides, the z-score in test [7] is 0.0822 (inactive); in [8], -0.448; in [9] it was 0.955; in test [10] it was -0.808 (inactive); in [11], -1.11; in [12], -0.356 (inactive). Further, the z-score in test [13] was 0.353 (inactive); in test [15] it was -1.27 (inactive); in [16], -0.208 (inactive); in test [17] it was 0.75 (inactive); in test [18] it was -0.11 (inactive); in test [19] it was 0.03. For the same compound, the results for the composite z-score in test [14] and in test [20] were -0.0369 (inactive) and -0.256, respectively.

Consider `CC(C)[Si](C#Cc1ccc(Oc2ccccc2)cc1)(O[Si](C#Cc1ccc(Oc2ccccc2)cc1)(C(C)C)C(C)C)C(C)C`, for which the z-score in test [1] was 0.271; in [2], 0.587; in test [3], -0.377; in test [4], -1.58; in [5], -0.743; in test [6] it was -0.683. The z-score in test [7] is 0.733 (inactive); in [8] it was 0.0384; in [9] it was -0.00729; in test [10], 0.162 (inactive); in test [11], 0.0013; in [12], 1.95 (inactive). Also, the z-score in test [13] is 0.698 (inactive); in test [15], -0.133 (inactive); in test [16] it was 1.88 (inactive); in test [17] it was 0.879 (inactive); in test [18], 0.3 (inactive); in test [19] it was 0.603. For the same compound, the composite z-score in test [14] was 0.936 (inactive); in [20] it was -0.0009.

Take `C=C(CC1([C@@H](NP(=O)(c2ccccc2)c2ccccc2)[C@H]2C[C@@H]2CCCC)CC1)c1ccccc1`: the z-score is -0.665 in test [1]; -0.523 in [2]; -0.721 in test [3]; -2.74 in test [4]; -3.25 in [5]; -2.48 in test [6]. Besides, the z-score in [7] was -0.841 (inactive); in test [8], -0.968; in [9] it was -1.92; in [10], 4.95 (inactive); in test [11], 2.02; in test [12] it was 1.06 (inactive). For the same compound, the z-score is 1.07 (inactive) in [13]; 0.812 (inactive) in [15]; 0.753 (inactive) in [16]; -0.167 (inactive) in test [17]; -0.821 (inactive) in test [18]; 3.34 in [19]. For the same compound, the composite z-score in test [14] was -0.424 (inactive); in test [20] it was -0.167.

In the case of `O=C(CS)NCCCCCCNC(=O)[C@@H]1C[C@@H]2C(=O)NCC(=O)N2[C@@H]1c1cccc(OCCO)c1`, the z-score in [1] is 0.861; in test [2] it was -0.356; in test [3], 0.381; in [4], 0.38; in test [5] it was 0.754; in test [6], 0.502. Also, the z-score in test [7] is 0.475 (inactive); in test [8], 0.116; in test [9], -0.502; in test [10] it was -0.489 (inactive); in test [11], -0.3; in test [12] it was -0.419 (inactive). The z-score in test [13] is -0.217 (inactive); in test [15], 0.351 (inactive); in [16], 0.752 (inactive); in test [17], 0.713 (inactive); in [18], 1.16 (inactive); in test [19] it was -0.252. Moreover, the composite z-score in test [14] was -0.216 (inactive); in [20] it was 0.0346.

As to `CN(C)CCCC[C@@H]1NC(=O)[C@H]2C[C@@H](C(=O)NCCCCCCN)[C@@H](c3ccc(O)cc3)N2C1=O`, the z-score in [1] was 0.168; in test [2] it was 0.526; in test [3], -0.0064; in test [4], -0.314; in test [5], 0.226; in test [6] it was -0.878. Further, the z-score in test [7] is 0.862 (inactive); in [8], -0.128; in [9] it was 0.119; in test [10], 0.286 (inactive); in test [11], -0.24; in [12], -0.343 (inactive). The z-score was 0.696 (inactive) in test [13]; -0.338 (inactive) in [15]; 0.578 (inactive) in [16]; 0.332 (inactive) in [17]; 0.458 (inactive) in test [18]; 0.683 in [19]. Also, the composite z-score is -1.31 (inactive) in test [14] and 0.121 in [20].

Values taken from PubChem BioAssay.
